Consider 8 molecules from PubChem BioAssay.

A short description of experiment [1]: EMT-state selective cytotoxicity in co-culture – imaging, PC-3E GFP, TEM4-18 mCherry, primary screen (AID 1345086;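 active = compounds killing one labelled cell type while sparing the other, by normalised counts and ratio limits, not self-fluorescent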;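 for all read-outs here: cells exposed to compound for 72 h before imaging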;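 for red/green cell ratio (normalised): normalised mesenchymal count divided by normalised epithelial count so high means epithelial killing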). The note with it: PC-3E GFP / TEM4-18 mCherry co-culture, imaging cell counts, at 1 µM; for red/green cell ratio (normalised): actives lie on both sides, counts scaled to control wells, 1 = unselective.
The nature of experiment [2]: viability loss with induced miR-34 in A549 – imaging, A549 dox-inducible miR-34, nuclei and caspase counts, primary screen (AID 1347080). To be noted: A549 miR-34 inducible, Hoechst nuclei count, 48 h.
The mark [3] stands for this setting: measured here: epithelial PC-3E GFP cell survival.
The mark [4] stands for this setting: measured here: mesenchymal TEM4-18 mCherry cell survival.
The mark [5] stands for this setting: stronger effect = lower value, cell number ratio, induced over uninduced.
The mark [6] stands for this setting: measured here: relative caspase fold change +Dox/-Dox.
Setting [7] is: measured here: total cells with miR-34 induction, stronger effect = lower value.
Where [8] appears, read: measured here: total cells without miR-34 induction.

Activity calls are given as the source filed them.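 Rule for the calls, unless noted: active = compounds whose cell count with miR-34 switched on is under 0.7 times the count with it off; inactive = the rest.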

On to `O=c1[nH]cnc2c1ncn2C1O[C@H](CO)[C@@H](O)[C@H]1O` (stereo partly specified), for which the red/green cell ratio (normalised) in experiment [1] was 1.22 (inactive). Besides, the normalised cell number amounted to 0.83 in experiment [1] (setting [3]) and 1.02 in experiment [1] (setting [4]). For the same molecule, the fold change in experiment [2] (setting [5]) is 0.943 (inactive); in experiment [2] (setting [6]), 0.652. The values for the cell count in experiment [2] (setting [7]) and in experiment [2] (setting [8]) were 8910 and 9440, respectively.
`CSCC[C@H](NC(=O)[C@H](Cc1c[nH]c2ccccc12)NC(=O)[C@H](C)NC(=O)OC(C)(C)C)C(=O)N[C@@H](CC(=O)O)C(=O)N[C@@H](Cc1ccccc1)C(N)=O`: the red/green cell ratio (normalised) in experiment [1] was 0.98 (inactive). For the same molecule, the values for the normalised cell number in experiment [1] (setting [3]) and in experiment [1] (setting [4]) were 1.15 and 1.13, respectively. Further, the fold change in experiment [2] (setting [5]) is 0.979 (inactive); in experiment [2] (setting [6]) it was 0.82. The cell count in experiment [2] (setting [7]) was determined as 9410; in experiment [2] (setting [8]), 9610.
For `CC(=O)OCC(=O)[C@@]1(O)[C@@H](C)CC2C3CCC4=CC(=O)C=C[C@]4(C)[C@@]3(F)[C@@H](O)C[C@@]21C` (stereo partly specified), the red/green cell ratio (normalised) in experiment [1] is 0.93 (inactive). The normalised cell number in experiment [1] (setting [3]) is 1.21; in experiment [1] (setting [4]), 1.13. Besides, the results for the fold change in experiment [2] (setting [5]) and in experiment [2] (setting [6]) were 0.963 (inactive) and 0.848, respectively. In addition, the results for the cell count in experiment [2] (setting [7]) and in experiment [2] (setting [8]) were 6280 and 6520, respectively.
Consider `O=C(O)c1ccccc1-c1c2cc(I)c(=O)c(I)c-2oc2c(I)c(O)c(I)cc12`, for which the red/green cell ratio (normalised) in experiment [1] is 0.52 (inactive). In addition, the normalised cell number is 0.98 in experiment [1] (setting [3]) and 0.5 in experiment [1] (setting [4]). For the same molecule, the fold change in experiment [2] (setting [5]) is 0.927 (inactive); in experiment [2] (setting [6]), 0.976. Also, the cell count stood at 9160 in experiment [2] (setting [7]) and 9880 in experiment [2] (setting [8]).
With `CC(=O)Oc1cc2c(s1)CCN([C@H](C(=O)C1CC1)c1ccccc1F)C2`, the red/green cell ratio (normalised) in experiment [1] is 1.12 (inactive). For the same molecule, the normalised cell number in experiment [1] (setting [3]) was 0.87; in experiment [1] (setting [4]), 0.98. In addition, the fold change is 0.848 (inactive) in experiment [2] (setting [5]) and 0.716 in experiment [2] (setting [6]). Also, the figures for the cell count in experiment [2] (setting [7]) and in experiment [2] (setting [8]) were 7480 and 8810, respectively.
For `NCCCC(N)C(=O)O` (stereo unspecified), in experiment [1], the red/green cell ratio (normalised) was 1.03 (inactive). Further, the results for the normalised cell number in experiment [1] (setting [3]) and in experiment [1] (setting [4]) were 0.99 and 1.02, respectively. The fold change in experiment [2] (setting [5]) was 0.906 (inactive); in experiment [2] (setting [6]) it was 0.95. Moreover, the cell count came out at 8560 in experiment [2] (setting [7]) and 9450 in experiment [2] (setting [8]).
Regarding `CO/N=C(/C(=O)N[C@@H]1C(=O)N2C(C(=O)OCSC(=O)c3ccco3)=CCS[C@H]12)c1csc(N)n1`, the red/green cell ratio (normalised) in experiment [1] is 0.72 (inactive). Moreover, the normalised cell number in experiment [1] (setting [3]) turned out to be 1.31; in experiment [1] (setting [4]), 0.94. For the same molecule, the fold change in experiment [2] (setting [5]) was 0.907 (inactive); in experiment [2] (setting [6]) it was 0.846. Moreover, the cell count in experiment [2] (setting [7]) turned out to be 8470; in experiment [2] (setting [8]) it was 9350.
Consider `CC(C)(O)c1ccccc1CC[C@@H](SC1(CC(=O)O)CC1)c1cccc(/C=C/c2ccc3ccc(Cl)cc3n2)c1`, for which the red/green cell ratio (normalised) in experiment [1] was 1.02 (inactive). Also, the normalised cell number in experiment [1] (setting [3]) is 1.13; in experiment [1] (setting [4]), 1.16. The fold change in experiment [2] (setting [5]) was 0.955 (inactive); in experiment [2] (setting [6]) it was 0.641. Also, the values for the cell count in experiment [2] (setting [7]) and in experiment [2] (setting [8]) were 9020 and 9450, respectively.
